About 79,000 compounds went through this panel and 15% of them were active in at least one assay; those are over-represented in the sample as a whole. Active and inactive are the calls of the source. Cut-off read from the data, not from the text of the source: active = growth inhibition above about 70%; inactive = the rest.
Tests used:
[1] = NCI Yeast Anticancer Drug Screen. Data for the rad50EPP+ strain (AID 151);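 note: 0% = growth of vehicle-treated control cultures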; conditions: S. cerevisiae rad50 mutant strain, stronger effect = higher value
Summary of the method: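 One strain with a rad50 alteration (rad50EPP+) was compound-treated, its growth then compared to that of vehicle controls.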

[2] = NCI Yeast Anticancer Drug Screen. Data for the mgt1 strain (AID 153); conditions: S. cerevisiae mgt1 mutant growth inhibition, stronger effect = higher value
Summary of the method: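 After exposure of the mgt1 yeast mutant to compound, growth was measured and reported as inhibition compared with vehicle controls.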

[3] = NCI Yeast Anticancer Drug Screen. Data for the rad50 strain (AID 155);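 note: 0% = growth of vehicle-only cultures of the same strain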; conditions: S. cerevisiae rad50 strain growth inhibition, stronger effect = higher value
Summary of the method: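 Inhibition values express reduced yeast growth in compound-treated cultures relative to vehicle-treated controls.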

[4] = NCI Yeast Anticancer Drug Screen. Data for the mec2-1 strain (AID 157); conditions: S. cerevisiae mec2-1 strain, stronger effect = higher value
Summary of the method: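 Test agents were screened against the mec2-1 yeast strain, with defined DNA repair or cell cycle alteration. Growth was scored as inhibition against vehicle-only controls.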

[5] = NCI Yeast Anticancer Drug Screen. Data for the rad14 strain (AID 159);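 note: 0% = growth of vehicle-treated control cultures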; conditions: S. cerevisiae rad14 strain growth inhibition, stronger effect = higher value
Summary of the method: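 A mutant yeast strain defective in DNA damage repair is treated with compound; inhibition of its growth is scored against untreated, vehicle-exposed cultures.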

[6] = NCI Yeast Anticancer Drug Screen. Data for the sgs1 mgt1 strain (AID 161);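 note: 0% = growth of cultures given vehicle only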; conditions: S. cerevisiae sgs1 mgt1 strain, stronger effect = higher value
Summary of the method: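 Genetically altered yeast, compound exposure, growth inhibition relative to vehicle.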

[7] = NCI Yeast Anticancer Drug Screen. Data for the cln2 rad14 strain (AID 165);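 note: 0% = growth equal to vehicle treated cultures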; conditions: S. cerevisiae cln2 rad14 strain, stronger effect = higher value
Summary of the method: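 Growth of compound-exposed yeast (cln2 rad14 genotype) measured and expressed as inhibition relative to vehicle.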

[8] = NCI Yeast Anticancer Drug Screen. Data for the bub3 strain (AID 167); conditions: S. cerevisiae bub3 mutant strain, stronger effect = higher value
Summary of the method: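 Steps: expose the mutant yeast strain to compound; grow alongside vehicle-treated cultures; measure growth; express inhibition against the vehicle cultures.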

[9] = NCI Yeast Anticancer Drug Screen. Data for the wt2 strain (AID 169);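 note: 0% = growth of vehicle-treated yeast cultures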; conditions: S. cerevisiae wt2 strain growth inhibition, stronger effect = higher value
Summary of the method: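 Genetically defined yeast strains from a DNA-repair/cell-cycle panel were used. Compound-exposed yeast growth was measured, and the inhibition was calculated relative to vehicle treatment.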

[10] = NCI Yeast Anticancer Drug Screen. Data for the mlh1 strain (AID 171);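 note: 0% = growth of vehicle-treated control cultures of the same strain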; conditions: S. cerevisiae mlh1 strain growth inhibition, stronger effect = higher value
Summary of the method: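 Here the genetically defined yeast mutant is grown with each compound, and the extent to which its growth falls below that of vehicle-exposed cells is reported.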

[11] = NCI Yeast Anticancer Drug Screen. Data for the sgs1 strain (AID 173);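 note: 0% = growth of vehicle-only control cultures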; conditions: S. cerevisiae sgs1 mutant, stronger effect = higher value
Summary of the method: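 Relative growth inhibition, referenced to vehicle, was determined in a yeast strain with a defined alteration affecting DNA damage repair or cell cycle control after compound exposure.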

[12] = NCI Yeast Anticancer Drug Screen. Data for the mlh1 rad18 strain (AID 175); conditions: S. cerevisiae mlh1 rad18 strain growth inhibition, stronger effect = higher value
Summary of the method: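 In this whole-cell yeast screen, a strain with altered DNA damage repair is challenged with compound, and its growth is measured against matched vehicle-treated controls.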

[13] = NCI Yeast Anticancer Drug Screen. Data for the rad18 strain (AID 177); conditions: S. cerevisiae rad18 mutant growth inhibition, stronger effect = higher value
Summary of the method: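 Screen uses a yeast strain with a defined lesion in DNA damage repair; compound effect is read as loss of growth compared to untreated vehicle cultures.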

[14] = NCI Yeast Anticancer Drug Screen. Data for the rad52 strain (AID 147);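 note: 0% = growth of vehicle-treated control cultures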; conditions: S. cerevisiae rad52 mutant growth inhibition, stronger effect = higher value
Summary of the method: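 Measured: yeast growth inhibition. System: strain with a defined DNA damage repair alteration. Reference: vehicle-treated control cultures.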

[15] = NCI Yeast Anticancer Drug Screen. Data for the CLN2oe strain (AID 163);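 note: 0% = growth of vehicle-only control cultures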; conditions: S. cerevisiae CLN2oe strain, stronger effect = higher value
Summary of the method: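 Here, growth inhibition in a cell-cycle-altered yeast strain after compound exposure was quantified against vehicle control growth.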

[16] = at 5.0 µM (retest, dose inferred, filed as 0.5)
[17] = at 50.0 µM (retest, dose inferred, filed as 5.0)

Measured: growth inhibition

Cc1cc(C)c2[s+]snc2c1
inactive: [1]; at 1.2 µM 1% | [1]; at 3.7 µM 5% | [1]; at 11.0 µM 5% | [1]; at 33.0 µM 20% | [2]; at 1.2 µM 1% | [2]; at 3.7 µM 3% | [2]; at 11.0 µM 6% | [2]; at 33.0 µM 12% | [2]; at 100.0 µM 23% | [3]; at 1.2 µM 0% | [3]; at 3.7 µM 1% | [3]; [16] -5% | [3]; at 11.0 µM 3% | [3]; at 33.0 µM 9% | [3]; [17] 23% | [3]; at 50.0 µM 50.5% | [3]; at 100.0 µM 20% | [4]; at 1.2 µM -3% | [4]; at 3.7 µM -5% | [4]; [16] -6% | [4]; at 11.0 µM -3% | [4]; at 33.0 µM 10% | [4]; [17] 68% | [4]; at 50.0 µM 50.2% | [4]; at 100.0 µM 29% | [5]; at 1.2 µM 2% | [5]; at 3.7 µM 4% | [5]; at 11.0 µM 5% | [5]; at 33.0 µM 9% | [5]; at 100.0 µM 21% | [6]; [16] -1% | [6]; [17] 31% | [7]; [16] -19% | [7]; [17] 19% | [7]; at 50.0 µM 33.1% | [8]; at 1.2 µM -4% | [8]; at 3.7 µM -4% | [8]; [16] -5% | [8]; at 11.0 µM -5% | [8]; at 33.0 µM 1% | [8]; [17] 61% | [8]; at 50.0 µM 52% | [8]; at 100.0 µM 30% | [9]; at 1.2 µM -2% | [9]; at 3.7 µM 1% | [9]; at 11.0 µM 3% | [9]; at 33.0 µM 7% | [9]; at 100.0 µM 30% | [10]; at 1.2 µM 1% | [10]; at 3.7 µM 1% | [10]; at 11.0 µM 0% | [10]; at 33.0 µM 4% | [10]; at 100.0 µM 19% | [11]; at 1.2 µM 4% | [11]; at 3.7 µM 7% | [11]; at 11.0 µM 8% | [11]; at 33.0 µM 17% | [11]; at 100.0 µM 36% | [12]; [16] 2% | [12]; [17] 34% | [13]; at 1.2 µM 7% | [13]; at 3.7 µM 9% | [13]; at 11.0 µM 6% | [13]; at 33.0 µM 27% | [13]; at 100.0 µM 49%
active: [1]; at 100.0 µM 80% | [6]; at 50.0 µM 79% | [12]; at 50.0 µM 76%

COc1cc(C(=O)C=O)cc(OC)c1OC
inactive: [14]; at 1.2 µM 1% | [14]; at 3.7 µM 3% | [14]; at 11.0 µM 1% | [14]; at 33.0 µM 0% | [1]; at 1.2 µM 1% | [1]; at 3.7 µM 5% | [1]; at 11.0 µM 6% | [1]; at 33.0 µM 16% | [1]; at 100.0 µM 58% | [2]; at 1.2 µM 1% | [2]; at 3.7 µM -3% | [2]; at 11.0 µM -4% | [2]; at 33.0 µM 14% | [3]; at 1.2 µM 0% | [3]; at 3.7 µM -5% | [3]; [16] -156% | [3]; at 11.0 µM 9% | [3]; at 33.0 µM 19% | [3]; [17] 44% | [3]; at 50.0 µM 44.3% | [4]; at 1.2 µM 1% | [4]; at 3.7 µM -1% | [4]; [16] -53% | [4]; at 11.0 µM 6% | [4]; at 33.0 µM -4% | [4]; [17] 3% | [4]; at 50.0 µM 57% | [5]; at 1.2 µM -3% | [5]; at 3.7 µM -7% | [5]; at 11.0 µM -5% | [5]; at 33.0 µM 9% | [6]; [16] -67% | [6]; [17] 60% | [15]; at 1.2 µM 0% | [15]; at 3.7 µM -5% | [15]; at 11.0 µM -7% | [15]; at 33.0 µM 6% | [7]; [16] -65% | [7]; [17] 8% | [7]; at 50.0 µM 37.5% | [8]; at 1.2 µM -6% | [8]; at 3.7 µM -6% | [8]; [16] -66% | [8]; at 11.0 µM -8% | [8]; at 33.0 µM -8% | [8]; [17] 33% | [8]; at 50.0 µM 31.9% | [9]; at 1.2 µM 2% | [9]; at 3.7 µM 1% | [9]; at 11.0 µM 0% | [9]; at 33.0 µM 0% | [10]; at 1.2 µM 9% | [10]; at 3.7 µM -3% | [10]; at 11.0 µM -6% | [10]; at 33.0 µM -8% | [11]; at 1.2 µM 1% | [11]; at 3.7 µM 4% | [11]; at 11.0 µM 3% | [11]; at 33.0 µM 31% | [12]; [16] -129% | [12]; [17] 52% | [12]; at 50.0 µM 67.4% | [13]; at 1.2 µM 0% | [13]; at 3.7 µM -2% | [13]; at 11.0 µM -2% | [13]; at 33.0 µM 5%
active: [14]; at 100.0 µM 86% | [2]; at 100.0 µM 94% | [3]; at 100.0 µM 91% | [4]; at 100.0 µM 90% | [5]; at 100.0 µM 95% | [6]; at 50.0 µM 73% | [15]; at 100.0 µM 85% | [8]; at 100.0 µM 87% | [9]; at 100.0 µM 88% | [10]; at 100.0 µM 88% | [11]; at 100.0 µM 97% | [13]; at 100.0 µM 91%
